From the supplement of paper PMC7156485 come the findings set out here.
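Note: TDF denotes transformed human dermal fibroblasts of mesenchymal origin.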

The test system of the test is HCC1569. In words: cell number relative to DMSO (% of DMSO); higher = more cells (less growth inhibition / toxicity). The conditions noted are these: concentration: 10 µM; 24 h. In outline: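 H1.0 nuclear intensity or cell number is expressed as percent of the plate control, with the median of replicates taken. HCC1569 and TDF cells were treated with compounds at 10 µM for 24 h at 37 °C, in triplicate, then fixed and immunostained for H1.0 with DAPI as a nuclear stain. HCC1569 values were smoothed to correct for positional effects.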
Compound `Cc1scc2c1N(C(=O)CN1CCN(C)CC1)c1ccccc1NC2=O.Cl.Cl` [Telenzepine.2HCl] had a cell number of 101.

Consider `CC1C(=O)N=C2Nc3cccc(Cl)c3CN21` (stereo unspecified) [Quazinone], for which the cell number was 111.

Compound `CC(=O)c1ccc(NC2=C(Cl)C(=O)c3ccccc3C2=O)cc1` [2-(4-acetylanilino)-3-chloronaphthoquinone] came in with a cell number of 17.7.

In turn, `N#Cc1cc2nc([O-])c([O-])nc2cc1[N+](=O)[O-].[Na+].[Na+]` [CNQX disodium] came in with a cell number of 99.5.

On to `Cl.O=C(CCCN1CCC(O)(c2cccc(C(F)(F)F)c2)CC1)c1ccc(F)cc1` [Trifluperidol hydrochloride], for which the cell number came to 101.

Compound `CCCC(=O)NCCc1c2n(c3ccc(OC)cc13)CCCc1ccccc1-2` had a cell number of 96.8.

With `O=C(C=CC=Cc1ccc2c(c1)OCO2)N1CCCCC1` [Piperine], the cell number came to 100.

The compound `CN(C)c1ccc(O)c2c1CC1CC3C(N(C)C)C(=O)C(C(N)=O)=C(O)C3(O)C(=O)C1=C2O` (stereo unspecified) [Minocycline] registered a cell number of 107.

`COc1cc2c(c(OC)c1OC)-c1ccc(OC)c(=O)cc1C(NC=O)CC2` (stereo unspecified) [N-Formyl-Deacetylcolchicine] registered a cell number of 98.9.

`CCCCC=CCCCCCCCC(=O)O` [9(Z)-Tetradecenoic acid] showed a cell number of 98.2.

For the compound `CC(C)CC(NC(=O)C(Cc1c[nH]c2ccccc12)NC(=O)C(Cc1ccc(O)cc1)NC(=O)C(CO)NC(=O)C(Cc1c[nH]c2ccccc12)NC(=O)C(Cc1cnc[nH]1)NC(=O)C1CCC(=O)N1)C(=O)NC(CCCN=C(N)N)C(=O)N1CCCC1C(=O)NCC(N)=O` (stereo unspecified) [Triptorelin], the cell number worked out at 107.
